# From PMC7862700, “An all-to-all approach to the identification of sequence-specific readers for epigenetic DNA modifications on cytosine”
# Columns and labels:
# Assay in all cases: DAPPL (digital affinity profiling via proximity ligation, sequencing); 10 mM Tris-HCl pH 7.5, 50 mM NaCl, 1 mM DTT, 4% glycerol, room temperature, 30 min; GST-TFs on glutathione beads, 16-mer random dsDNA library, 0.1% formaldehyde crosslink after washing; high values mean tight binding
# FLI1 = target: T1, FLI1 (Homo sapiens, UniProt Q01543 1-452); details: protein: recombinant; tags: N-terminal GST; dsDNA, one strand shown
# T1 sequence: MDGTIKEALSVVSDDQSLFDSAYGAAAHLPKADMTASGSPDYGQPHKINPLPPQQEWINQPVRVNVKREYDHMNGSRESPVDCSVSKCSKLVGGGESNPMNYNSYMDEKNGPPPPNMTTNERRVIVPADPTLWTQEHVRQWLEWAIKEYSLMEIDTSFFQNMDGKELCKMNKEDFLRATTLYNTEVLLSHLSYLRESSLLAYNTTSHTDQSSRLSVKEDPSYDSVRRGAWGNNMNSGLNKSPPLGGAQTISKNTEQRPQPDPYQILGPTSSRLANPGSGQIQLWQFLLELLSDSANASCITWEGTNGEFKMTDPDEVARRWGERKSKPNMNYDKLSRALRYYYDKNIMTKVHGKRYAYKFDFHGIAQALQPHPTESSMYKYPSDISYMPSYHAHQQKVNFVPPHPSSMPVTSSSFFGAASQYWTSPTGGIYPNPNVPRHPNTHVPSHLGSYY
# Method in brief: (§1)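 Pools were built from human transcription factors expressed in yeast as GST fusions, captured on glutathione beads and DNA-barcoded, along with a tag-only sample. Incubation with 200 nmole of a 16-mer random double-stranded DNA library lasted 30 min at room temperature in Tris/NaCl/DTT/glycerol buffer, and was followed by washing, 0.1% formaldehyde crosslinking, proximity ligation, PCR amplification and Illumina NextSeq500 sequencing. Binding signal is the quotient of each hexamer's read frequency for a factor and its frequency for the tag-only sample.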
# ELK1 = target: T2, ELK1 (Homo sapiens, UniProt P19419 1-428); details: protein: recombinant; tags: N-terminal GST; dsDNA, one strand shown
# T2 sequence: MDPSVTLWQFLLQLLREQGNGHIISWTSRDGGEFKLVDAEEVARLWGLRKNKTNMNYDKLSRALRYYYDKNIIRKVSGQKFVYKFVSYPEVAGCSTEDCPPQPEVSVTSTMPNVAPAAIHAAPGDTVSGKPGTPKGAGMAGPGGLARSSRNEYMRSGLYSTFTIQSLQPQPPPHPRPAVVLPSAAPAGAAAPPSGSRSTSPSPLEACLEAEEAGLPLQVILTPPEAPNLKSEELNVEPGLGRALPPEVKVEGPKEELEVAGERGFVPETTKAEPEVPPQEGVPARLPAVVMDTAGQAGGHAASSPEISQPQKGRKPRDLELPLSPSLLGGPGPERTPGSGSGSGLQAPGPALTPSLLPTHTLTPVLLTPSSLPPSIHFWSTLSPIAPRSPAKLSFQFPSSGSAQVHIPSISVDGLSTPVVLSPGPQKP
# Method in brief: as §1
# GABPA = target: T3, GABPA (Homo sapiens, UniProt Q06546 1-454); details: protein: recombinant; tags: N-terminal GST; dsDNA, one strand shown
# T3 sequence: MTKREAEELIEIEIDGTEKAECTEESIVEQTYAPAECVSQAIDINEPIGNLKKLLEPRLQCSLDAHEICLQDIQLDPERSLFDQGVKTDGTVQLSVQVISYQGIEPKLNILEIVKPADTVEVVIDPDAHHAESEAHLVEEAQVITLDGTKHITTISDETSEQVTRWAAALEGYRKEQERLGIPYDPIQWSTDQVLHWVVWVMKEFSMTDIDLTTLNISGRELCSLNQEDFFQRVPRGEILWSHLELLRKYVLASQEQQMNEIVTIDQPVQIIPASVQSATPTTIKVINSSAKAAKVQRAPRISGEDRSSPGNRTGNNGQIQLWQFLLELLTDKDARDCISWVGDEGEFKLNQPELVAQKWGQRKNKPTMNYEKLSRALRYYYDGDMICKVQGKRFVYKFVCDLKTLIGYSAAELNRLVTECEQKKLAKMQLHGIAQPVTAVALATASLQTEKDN
# Method in brief: as §1
# ERG = target: T4, ERG (Homo sapiens, UniProt P11308 1-479); details: protein: recombinant; tags: N-terminal GST; dsDNA, one strand shown
# T4 sequence: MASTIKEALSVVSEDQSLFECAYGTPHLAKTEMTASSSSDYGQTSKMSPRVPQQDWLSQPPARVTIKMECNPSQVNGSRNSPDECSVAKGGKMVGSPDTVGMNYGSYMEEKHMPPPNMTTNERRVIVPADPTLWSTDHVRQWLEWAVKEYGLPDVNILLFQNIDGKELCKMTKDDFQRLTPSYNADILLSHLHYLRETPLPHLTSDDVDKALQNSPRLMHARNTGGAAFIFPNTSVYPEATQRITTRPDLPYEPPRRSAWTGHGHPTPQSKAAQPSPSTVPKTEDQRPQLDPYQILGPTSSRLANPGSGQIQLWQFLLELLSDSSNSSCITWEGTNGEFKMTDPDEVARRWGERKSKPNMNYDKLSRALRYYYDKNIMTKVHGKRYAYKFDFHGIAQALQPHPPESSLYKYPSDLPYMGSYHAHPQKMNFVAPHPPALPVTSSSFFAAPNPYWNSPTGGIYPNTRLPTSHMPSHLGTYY
# Method in brief: as §1
# ELF1 = ELF1 (Homo sapiens, UniProt P32519 1-619); details: protein: recombinant; tags: N-terminal GST; dsDNA, one strand shown
# Chain of ELF1 (P32519 whole entry): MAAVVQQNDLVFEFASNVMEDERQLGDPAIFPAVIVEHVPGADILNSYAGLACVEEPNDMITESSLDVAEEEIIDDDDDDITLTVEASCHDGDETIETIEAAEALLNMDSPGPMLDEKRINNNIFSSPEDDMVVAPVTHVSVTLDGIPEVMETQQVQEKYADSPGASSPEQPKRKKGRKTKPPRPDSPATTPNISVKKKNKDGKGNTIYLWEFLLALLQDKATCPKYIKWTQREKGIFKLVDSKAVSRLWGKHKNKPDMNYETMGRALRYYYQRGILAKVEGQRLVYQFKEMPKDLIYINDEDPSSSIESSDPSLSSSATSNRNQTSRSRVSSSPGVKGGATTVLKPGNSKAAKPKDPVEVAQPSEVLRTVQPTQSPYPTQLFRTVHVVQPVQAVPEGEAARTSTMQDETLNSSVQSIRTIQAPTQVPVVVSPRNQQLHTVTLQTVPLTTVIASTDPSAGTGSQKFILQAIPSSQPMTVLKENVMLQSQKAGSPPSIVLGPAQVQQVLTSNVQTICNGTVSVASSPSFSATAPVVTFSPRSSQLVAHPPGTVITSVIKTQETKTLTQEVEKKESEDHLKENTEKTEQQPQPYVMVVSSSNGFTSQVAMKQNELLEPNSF
# Method in brief: as §1
# EHF = target: T5, EHF (Homo sapiens, UniProt Q9NZC4 1-300); details: protein: recombinant; tags: N-terminal GST; dsDNA, one strand shown
# T5 sequence: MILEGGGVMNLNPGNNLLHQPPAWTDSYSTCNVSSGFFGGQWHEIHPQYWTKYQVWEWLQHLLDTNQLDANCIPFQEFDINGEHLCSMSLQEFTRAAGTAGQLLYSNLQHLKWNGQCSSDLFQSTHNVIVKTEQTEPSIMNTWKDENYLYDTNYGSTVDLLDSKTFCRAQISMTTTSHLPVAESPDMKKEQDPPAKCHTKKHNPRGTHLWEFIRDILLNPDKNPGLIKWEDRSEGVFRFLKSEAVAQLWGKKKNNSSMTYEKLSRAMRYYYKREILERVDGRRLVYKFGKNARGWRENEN
# Method in brief: as §1
# SPI1 = SPI1 (Homo sapiens, UniProt P17947 1-270); details: protein: recombinant; tags: N-terminal GST; dsDNA, one strand shown
# Method in brief: as §1
# SPIB = SPIB (Homo sapiens, UniProt Q01892 1-262); details: protein: recombinant; tags: N-terminal GST; dsDNA, one strand shown
# Chain of SPIB (Q01892 whole entry): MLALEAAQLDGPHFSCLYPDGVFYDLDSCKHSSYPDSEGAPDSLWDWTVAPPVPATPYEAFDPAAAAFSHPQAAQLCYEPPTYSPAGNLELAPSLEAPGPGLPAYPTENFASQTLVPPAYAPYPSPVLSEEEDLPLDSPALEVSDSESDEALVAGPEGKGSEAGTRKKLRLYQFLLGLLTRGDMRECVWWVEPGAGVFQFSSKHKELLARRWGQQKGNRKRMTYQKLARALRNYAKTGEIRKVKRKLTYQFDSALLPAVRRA
# Method in brief: as §1
# ELK3 = target: T6, ELK3 (Homo sapiens, UniProt P41970 1-407); details: protein: recombinant; tags: N-terminal GST; dsDNA, one strand shown
# T6 sequence: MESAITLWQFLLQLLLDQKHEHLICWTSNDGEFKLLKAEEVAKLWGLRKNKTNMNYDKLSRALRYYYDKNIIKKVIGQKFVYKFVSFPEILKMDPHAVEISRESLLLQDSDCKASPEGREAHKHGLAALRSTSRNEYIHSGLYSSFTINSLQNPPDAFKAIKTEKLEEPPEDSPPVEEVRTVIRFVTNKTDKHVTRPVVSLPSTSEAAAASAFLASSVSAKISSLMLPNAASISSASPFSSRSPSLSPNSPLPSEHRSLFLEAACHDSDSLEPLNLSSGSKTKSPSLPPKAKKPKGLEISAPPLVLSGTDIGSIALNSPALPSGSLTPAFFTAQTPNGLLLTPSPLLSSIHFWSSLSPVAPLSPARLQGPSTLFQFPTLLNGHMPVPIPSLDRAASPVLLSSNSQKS
# Method in brief: as §1
# FEV = target: T7, FEV (Homo sapiens, UniProt Q99581 1-238); details: protein: recombinant; tags: N-terminal GST; dsDNA, one strand shown
# T7 sequence: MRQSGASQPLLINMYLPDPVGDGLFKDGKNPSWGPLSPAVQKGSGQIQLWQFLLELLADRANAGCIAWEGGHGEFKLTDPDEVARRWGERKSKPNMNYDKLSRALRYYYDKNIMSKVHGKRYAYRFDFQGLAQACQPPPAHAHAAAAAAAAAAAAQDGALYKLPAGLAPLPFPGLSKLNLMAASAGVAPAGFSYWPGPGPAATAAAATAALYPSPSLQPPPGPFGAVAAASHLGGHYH
# Method in brief: as §1
# ETV5 = ETV5 (Homo sapiens, UniProt P41161 1-510); details: protein: recombinant; tags: N-terminal GST; dsDNA, one strand shown
# Chain of ETV5 (P41161 whole entry): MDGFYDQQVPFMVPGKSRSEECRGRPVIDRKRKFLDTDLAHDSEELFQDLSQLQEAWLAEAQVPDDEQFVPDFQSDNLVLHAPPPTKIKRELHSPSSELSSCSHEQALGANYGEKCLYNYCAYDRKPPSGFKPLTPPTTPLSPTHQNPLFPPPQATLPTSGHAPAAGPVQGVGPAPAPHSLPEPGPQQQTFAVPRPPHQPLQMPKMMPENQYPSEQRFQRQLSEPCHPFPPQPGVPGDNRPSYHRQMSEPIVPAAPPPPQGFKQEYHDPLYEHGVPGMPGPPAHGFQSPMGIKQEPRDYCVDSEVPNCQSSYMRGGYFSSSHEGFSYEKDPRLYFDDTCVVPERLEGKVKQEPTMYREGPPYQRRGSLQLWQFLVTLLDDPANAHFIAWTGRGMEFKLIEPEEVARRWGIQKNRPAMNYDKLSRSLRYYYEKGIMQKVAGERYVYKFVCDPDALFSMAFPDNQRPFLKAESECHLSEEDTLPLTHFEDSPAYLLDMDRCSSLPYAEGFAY
# Method in brief: as §1
# HSF1 = HSF1 (Homo sapiens, UniProt Q00613 1-529); details: protein: recombinant; tags: N-terminal GST; chain copies: 3; dsDNA, one strand shown
# Chain of HSF1 (Q00613 whole entry): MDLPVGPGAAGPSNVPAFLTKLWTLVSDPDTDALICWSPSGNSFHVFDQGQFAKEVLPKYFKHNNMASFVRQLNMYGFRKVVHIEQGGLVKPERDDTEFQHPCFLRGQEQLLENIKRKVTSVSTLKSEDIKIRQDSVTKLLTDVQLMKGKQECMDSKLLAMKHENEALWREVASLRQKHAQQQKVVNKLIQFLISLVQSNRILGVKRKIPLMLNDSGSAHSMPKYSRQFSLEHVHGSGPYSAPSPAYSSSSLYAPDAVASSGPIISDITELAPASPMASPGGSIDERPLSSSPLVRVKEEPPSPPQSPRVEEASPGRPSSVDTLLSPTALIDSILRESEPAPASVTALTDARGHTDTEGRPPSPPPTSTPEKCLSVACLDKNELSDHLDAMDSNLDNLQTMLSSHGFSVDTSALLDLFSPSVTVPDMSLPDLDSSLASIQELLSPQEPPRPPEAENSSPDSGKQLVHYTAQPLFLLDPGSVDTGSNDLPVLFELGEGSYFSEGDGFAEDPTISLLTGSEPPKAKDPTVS
# Method in brief: as §1
# SPIC = target: T8, SPIC (Homo sapiens, UniProt Q8N5J4 1-248); details: protein: recombinant; tags: N-terminal GST; dsDNA, one strand shown
# T8 sequence: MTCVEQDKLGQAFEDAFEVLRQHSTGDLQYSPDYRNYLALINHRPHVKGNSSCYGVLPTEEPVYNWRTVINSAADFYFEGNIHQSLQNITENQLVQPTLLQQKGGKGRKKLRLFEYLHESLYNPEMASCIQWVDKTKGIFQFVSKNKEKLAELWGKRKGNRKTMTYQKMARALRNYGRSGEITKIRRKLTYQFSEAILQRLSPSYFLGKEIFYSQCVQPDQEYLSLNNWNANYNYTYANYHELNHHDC
# Method in brief: as §1
# ELF4 = ELF4 (Homo sapiens, UniProt Q99607 1-663); details: protein: recombinant; tags: N-terminal GST; dsDNA, one strand shown
# Chain of ELF4 (Q99607 whole entry): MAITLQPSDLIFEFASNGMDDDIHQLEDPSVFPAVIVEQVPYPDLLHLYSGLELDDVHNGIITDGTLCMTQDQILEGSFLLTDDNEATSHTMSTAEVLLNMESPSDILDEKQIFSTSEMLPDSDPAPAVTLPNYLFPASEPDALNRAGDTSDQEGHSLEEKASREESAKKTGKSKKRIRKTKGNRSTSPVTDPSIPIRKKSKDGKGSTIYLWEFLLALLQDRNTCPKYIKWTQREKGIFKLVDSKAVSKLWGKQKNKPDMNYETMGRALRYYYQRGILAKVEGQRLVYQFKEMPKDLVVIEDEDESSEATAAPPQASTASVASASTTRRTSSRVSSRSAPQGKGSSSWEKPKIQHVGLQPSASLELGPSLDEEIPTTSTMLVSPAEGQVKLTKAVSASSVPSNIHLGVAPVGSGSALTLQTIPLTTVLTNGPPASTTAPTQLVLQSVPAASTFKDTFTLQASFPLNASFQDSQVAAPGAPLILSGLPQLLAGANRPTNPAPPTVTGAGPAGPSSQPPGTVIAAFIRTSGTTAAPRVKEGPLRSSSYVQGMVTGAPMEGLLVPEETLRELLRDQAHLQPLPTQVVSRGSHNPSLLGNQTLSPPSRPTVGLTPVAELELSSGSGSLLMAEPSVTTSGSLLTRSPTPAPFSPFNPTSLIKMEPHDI
# Method in brief: as §1
# ELK4 = target: T9, ELK4 (Homo sapiens, UniProt P28324-2 1-405); details: protein: recombinant; tags: N-terminal GST; dsDNA, one strand shown
# T9 sequence: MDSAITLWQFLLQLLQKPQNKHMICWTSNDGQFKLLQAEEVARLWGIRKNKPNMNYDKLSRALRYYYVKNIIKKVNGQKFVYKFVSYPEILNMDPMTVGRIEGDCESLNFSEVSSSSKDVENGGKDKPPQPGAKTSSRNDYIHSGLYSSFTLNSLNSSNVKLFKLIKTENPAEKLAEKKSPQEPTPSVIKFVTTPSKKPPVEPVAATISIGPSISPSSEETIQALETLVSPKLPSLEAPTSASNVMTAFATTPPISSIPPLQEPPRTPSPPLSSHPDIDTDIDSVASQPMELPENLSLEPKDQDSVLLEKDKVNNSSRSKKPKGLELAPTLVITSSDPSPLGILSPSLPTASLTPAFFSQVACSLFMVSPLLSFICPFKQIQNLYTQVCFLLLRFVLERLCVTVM
# Method in brief: as §1
# ETV2 = target: T10, ETV2 (Homo sapiens, UniProt O00321 1-342); details: protein: recombinant; tags: N-terminal GST; dsDNA, one strand shown
# T10 sequence: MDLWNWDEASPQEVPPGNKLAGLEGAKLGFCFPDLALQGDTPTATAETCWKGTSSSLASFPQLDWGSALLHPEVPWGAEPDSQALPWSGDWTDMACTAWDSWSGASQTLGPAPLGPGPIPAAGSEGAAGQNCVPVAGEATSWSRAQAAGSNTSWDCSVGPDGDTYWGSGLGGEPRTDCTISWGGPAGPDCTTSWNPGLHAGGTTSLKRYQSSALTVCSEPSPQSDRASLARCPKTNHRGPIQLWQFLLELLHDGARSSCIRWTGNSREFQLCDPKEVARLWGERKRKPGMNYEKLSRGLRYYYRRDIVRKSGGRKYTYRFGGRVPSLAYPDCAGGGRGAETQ
# Method in brief: as §1
# ELF3 = target: T11, ELF3 (Homo sapiens, UniProt P78545 1-371); details: protein: recombinant; tags: N-terminal GST; dsDNA, one strand shown
# T11 sequence: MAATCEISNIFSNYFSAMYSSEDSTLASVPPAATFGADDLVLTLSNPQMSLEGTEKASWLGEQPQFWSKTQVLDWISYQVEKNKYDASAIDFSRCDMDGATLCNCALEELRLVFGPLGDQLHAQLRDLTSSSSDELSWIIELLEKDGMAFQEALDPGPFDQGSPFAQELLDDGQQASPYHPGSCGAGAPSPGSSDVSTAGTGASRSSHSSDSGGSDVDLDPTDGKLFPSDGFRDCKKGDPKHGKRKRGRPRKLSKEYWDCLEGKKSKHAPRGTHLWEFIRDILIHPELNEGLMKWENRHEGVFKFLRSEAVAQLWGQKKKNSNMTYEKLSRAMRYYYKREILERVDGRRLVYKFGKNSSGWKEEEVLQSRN
# Method in brief: as §1
# CRX = CRX (Homo sapiens, UniProt O43186 1-299); details: protein: recombinant; tags: N-terminal GST; dsDNA, one strand shown
# Chain of CRX (O43186 whole entry): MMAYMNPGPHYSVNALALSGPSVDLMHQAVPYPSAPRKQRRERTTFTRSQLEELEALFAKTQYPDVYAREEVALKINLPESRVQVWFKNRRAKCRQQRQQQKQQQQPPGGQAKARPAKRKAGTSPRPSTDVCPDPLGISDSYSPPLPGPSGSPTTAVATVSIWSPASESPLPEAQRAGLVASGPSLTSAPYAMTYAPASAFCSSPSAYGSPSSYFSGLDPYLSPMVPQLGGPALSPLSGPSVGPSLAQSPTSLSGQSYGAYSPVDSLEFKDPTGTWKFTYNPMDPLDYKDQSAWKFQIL
# Method in brief: as §1
# ETV1 = ETV1 (Homo sapiens, UniProt P50549 1-477); details: protein: recombinant; tags: N-terminal GST; dsDNA, one strand shown
# Chain of ETV1 (P50549 whole entry): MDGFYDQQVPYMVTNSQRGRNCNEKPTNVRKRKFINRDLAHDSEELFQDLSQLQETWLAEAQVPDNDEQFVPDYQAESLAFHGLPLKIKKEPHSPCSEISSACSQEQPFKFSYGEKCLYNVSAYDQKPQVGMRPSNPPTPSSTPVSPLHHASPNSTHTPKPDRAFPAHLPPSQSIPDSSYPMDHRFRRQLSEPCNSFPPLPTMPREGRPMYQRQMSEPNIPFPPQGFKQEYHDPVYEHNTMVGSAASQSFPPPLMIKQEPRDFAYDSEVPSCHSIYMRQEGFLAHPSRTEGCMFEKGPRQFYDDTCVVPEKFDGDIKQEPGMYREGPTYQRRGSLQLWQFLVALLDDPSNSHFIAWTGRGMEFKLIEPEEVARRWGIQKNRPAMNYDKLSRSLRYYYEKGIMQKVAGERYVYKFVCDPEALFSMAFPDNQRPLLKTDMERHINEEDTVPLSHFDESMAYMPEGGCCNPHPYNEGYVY
# Method in brief: as §1
sequence,measurement,setting,value
GCCCCT,binding signal,FLI1,"1.22 fold enrichment (6-mer frequency, TF over GST control)"
same,binding signal,ELK1,"1.2 fold enrichment (6-mer frequency, TF over GST control)"
same,binding signal,GABPA,"1.24 fold enrichment (6-mer frequency, TF over GST control)"
same,binding signal,ERG,"1.23 fold enrichment (6-mer frequency, TF over GST control)"
same,binding signal,ELF1,"1.37 fold enrichment (6-mer frequency, TF over GST control)"
same,binding signal,EHF,"1.43 fold enrichment (6-mer frequency, TF over GST control)"
same,binding signal,SPI1,"1.29 fold enrichment (6-mer frequency, TF over GST control)"
same,binding signal,SPIB,"1.21 fold enrichment (6-mer frequency, TF over GST control)"
same,binding signal,ELK3,"1.36 fold enrichment (6-mer frequency, TF over GST control)"
same,binding signal,FEV,"1.39 fold enrichment (6-mer frequency, TF over GST control)"
same,binding signal,ETV5,"1.39 fold enrichment (6-mer frequency, TF over GST control)"
same,binding signal,HSF1,"1.13 fold enrichment (6-mer frequency, TF over GST control)"
same,binding signal,SPIC,"1.22 fold enrichment (6-mer frequency, TF over GST control)"
same,binding signal,ELF4,"1.4 fold enrichment (6-mer frequency, TF over GST control)"
same,binding signal,ELK4,"1.37 fold enrichment (6-mer frequency, TF over GST control)"
same,binding signal,ETV2,"1.28 fold enrichment (6-mer frequency, TF over GST control)"
same,binding signal,ELF3,"1.24 fold enrichment (6-mer frequency, TF over GST control)"
same,binding signal,CRX,"1.12 fold enrichment (6-mer frequency, TF over GST control)"
same,binding signal,ETV1,"1.34 fold enrichment (6-mer frequency, TF over GST control)"
